The entries come from a sample that favours hits as a whole.
Sm TGR inh: inhibitors of Schistosoma mansoni thioredoxin glutathione reductase; purified TGR, DTNB reduction, TNB absorbance 405 nm; Potency, µM (series often up to 114 µM), actives largely listed as inhibitors; Q962Y6; 3% of 360,000 active; AID 485364; note: nearly all actives have a fitted effect of over 60% in size
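First, TGR (20 nM dispensed) and NADPH were mixed with compound. Second, a 15 min room-temperature incubation followed. Third, further NADPH and then DTNB were added to start the reaction. Finally, TNB absorbance was monitored kinetically.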
FBPA Giardia inh: Giardia lamblia aldolase inhibition | A8B2U2 | purified Giardia FBPA | Potency, µM (top dose mostly 59.6 µM), hits mostly inhibitors | 0.71% of 290,000 active; note: nearly all actives have a fitted effect of over 55% in size
Target sequence (A8B2U2 whole entry, looked up): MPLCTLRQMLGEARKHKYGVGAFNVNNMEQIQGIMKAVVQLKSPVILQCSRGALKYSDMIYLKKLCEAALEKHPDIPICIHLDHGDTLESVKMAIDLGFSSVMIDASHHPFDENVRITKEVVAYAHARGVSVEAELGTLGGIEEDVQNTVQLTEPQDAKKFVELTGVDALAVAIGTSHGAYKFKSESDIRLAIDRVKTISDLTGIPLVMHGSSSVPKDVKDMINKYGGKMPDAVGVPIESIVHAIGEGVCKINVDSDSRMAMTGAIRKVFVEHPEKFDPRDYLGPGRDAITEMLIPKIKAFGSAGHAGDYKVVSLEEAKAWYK
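40 nM FBPA preincubated 10 min at RT with compound (up to 57.5 uM final), then substrate plus GAPDH/TPI/NAD/arsenate coupling and diaphorase/resazurin added. Fluorescence read after 20 min at RT, 525/598 nm.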
Cycloheximide cs: counter-screen for Shiga toxin inhibitors: cycloheximide protein synthesis inhibition; cell reporter, cycloheximide protein synthesis inhibition counterscreen; max response, %; 12% of 300,000 active; in the data active = max response mostly above about 13%, no sharp cut-off; inactive = mostly below about 14%; note: read at 38.3 µM for the half of the compounds with a filed dose
LmPK inh: blocks Leishmania mexicana pyruvate kinase activity; Q27686; purified LmPK, Kinase-Glo ATP luminescence, 1 h; Potency, µM (highest dose often 57.5 µM), actives largely listed as inhibitors; 0.37% of 290,000 active; AID 1721
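Pyruvate kinase activity monitored as ATP production (luciferase luminescence). Conditions: 0.1 nM enzyme, 0.5 mM PEP, 0.1 mM ADP, 1 h, RT; normalized against uninhibited and no-enzyme wells.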
Shiga toxin inh: blocks Shiga toxin action in Vero cells; Vero cells, Shiga toxin protein synthesis inhibition reporter; inhibition, % at 38.7 µM; 9.2% of 290,000 active; AID 2315; in the data active = inhibition mostly above about 28%, no sharp cut-off; inactive = mostly below about 43%
Tb PYK inh: T. brucei pyruvate kinase inhibition; AID 624173; Potency, µM (titrated, usually from 76.8 µM), most hits filed as inhibitors; TbPYK enzyme, Kinase-Glo Plus ATP luminescence, 45 min; Q57TT1; 0.12% of 410,000 active; note: nearly all actives have a fitted effect of over 50% in size
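Screened from lowest to highest concentration, compounds were pinned into TbPYK/substrate mixtures, and ADP (130 uM final) was added. Plates sat at room temperature for 45 min prior to Kinase-Glo Plus detection by luminescence.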
Of the large screens only hits and unclear results are named; the others gave an inactive call. Unless noted, calls come from the whole dose curve; as a rule, active = well fitted curve in the direction sought with a large enough effect; inconclusive = small, poorly fitted or top-dose-only effect, or another doubt; inactive = no such curve, though single readings can be large; an effect the other way counts as inactive or inconclusive.

CCOC(=O)Cn1nc(-c2ccccc2)ccc1=O	none
C/C(=N/NC(=O)c1cc(C2CC2)[nH]n1)c1cccs1	Cycloheximide cs 25, LmPK inh 22µM
CS(=O)(=O)c1ccc2nc(NC(=O)C3=NN(c4ccccc4)C(=O)CC3)sc2c1	none
O=C(CSc1nnc(-c2ccc(F)cc2)o1)NC1CCCCC1	none
Clc1cc(Br)ccc1OCCN1CCOCC1	Cycloheximide cs 31
CCOCCOC(=O)c1cccc(NC(=O)OCC)c1	none
Cc1ccc(NC(=O)c2ccc3c(c2)OCCO3)cc1	none (no result: FBPA Giardia inh)
CC(C)(C)OC(=O)NCC1CCN(S(=O)(=O)Cc2ccccc2)CC1	none
C=C1[C@@H]2CC[C@H](C2)C1(C)C	none (no result: Sm TGR inh, LmPK inh)
Cc1nc2c(ccc3c2ccc2nc(C)sc23)s1	Shiga toxin inh 71
COc1ccc(CC(=O)Nc2ccccc2C(F)(F)F)cc1S(=O)(=O)N1CCOCC1	none (no result: Sm TGR inh, FBPA Giardia inh, Cycloheximide cs, LmPK inh, Shiga toxin inh)
COc1ccc(N(CC(=O)Nc2cccc(SC)c2)S(C)(=O)=O)cc1	Cycloheximide cs 23, Shiga toxin inh 49
Cc1ccc(N=C2NC(=O)/C(=C/c3cccn3C)S2)cc1C	Cycloheximide cs 32, Shiga toxin inh 66
Cc1ccccc1OCc1nc2ccccc2c(=O)n1/N=C/c1c[nH]c2ccccc12	none
COc1ccc(S(=O)(=O)NCC2CCCN(Cc3cn(C)nc3C)C2)cc1 (centres undefined)	none
COc1ccc(O)c(C(=O)c2cc(C#N)c(=O)n(-c3c(C)n(C)n(-c4ccccc4)c3=O)c2)c1	Cycloheximide cs 22
CC/C(=N\NC(=S)Nc1ccccc1)c1c(O)[nH]c(=O)[nH]c1=O	Sm TGR inh inconclusive, FBPA Giardia inh inconclusive, Cycloheximide cs 29, Shiga toxin inh 32
COc1ccccc1N1CCN(C(=O)CSc2nc(-c3ccco3)cc(C(F)(F)F)n2)CC1	Sm TGR inh 35.5µM, Tb PYK inh inconclusive
O=C(Nc1ccc([N+](=O)[O-])cc1)c1ccc(S(=O)(=O)N2CCCC2)cc1	none
O=C(Cn1nnc(-c2ccccc2)n1)N1CCCCC1	Cycloheximide cs 38, Shiga toxin inh 47
CCC(=O)N1c2ccc(S(=O)(=O)NCc3ccc(F)cc3)cc2CC1C (centres undefined)	none (no result: FBPA Giardia inh, Cycloheximide cs, LmPK inh, Shiga toxin inh)
O=S(=O)(c1ccc(Cl)c(NC(=S)Nc2ccccc2N2CCOCC2)c1)N1CCOCC1	Sm TGR inh 35.5µM
CN1CCN(C(=O)COc2ccc(Oc3ccccc3)cc2)CC1	none
Cn1nnc2cc(C(=O)Nc3ccccc3F)ccc21	Cycloheximide cs 31, Shiga toxin inh 55
O=C(Cc1nc2ccccc2[nH]c1=O)c1ccccc1	Cycloheximide cs 51, Shiga toxin inh 69
O=S(=O)(c1ccc(-c2nc3ccccc3s2)cc1)N1CCCC1	Cycloheximide cs 24.0
CC(=O)Nn1c(COc2ccccc2C)nc2ccccc2c1=O	none
CC(=O)c1ccc(-c2nc3ccccc3n2C)o1	Sm TGR inh 40µM, Cycloheximide cs 36, LmPK inh 16µM, Shiga toxin inh 57
COc1ccc(CN2CCN(Cc3ccc4cc(F)ccc4n3)CC2CCO)c(C)c1C (centres undefined)	Sm TGR inh 22µM
CCOC(=O)c1[nH]c(C)c(CCC(=O)Nc2ccccc2C(=O)OC)c1C	none (no result: FBPA Giardia inh, Cycloheximide cs, LmPK inh, Shiga toxin inh)
CCOC(=O)c1c(C)[nH]c(C(=O)CSc2nccc(C)n2)c1C	Cycloheximide cs 37, Shiga toxin inh 87
CC(C)(C)OC(=O)N/N=C/c1cccc([N+](=O)[O-])c1	Cycloheximide cs 50, Shiga toxin inh 82
O=C(CSc1ccccn1)Nc1ccc2c(c1)OCO2	Cycloheximide cs 34, Shiga toxin inh 101
CCOc1ccc2nc(NC(=O)Nc3ccccc3)sc2c1	Cycloheximide cs 22

Bioassay records deposited in PubChem BioAssay by National Center for Advancing Translational Sciences (NCATS).
